Reference: PubChem BioAssay AID430 (Sanford-Burnham Center for Chemical Genomics, 2006)
The campaign covered roughly 63,000 compounds. About 1,100 (1.7%) were called active. Cut-off read from the data, not from the text of the source: active = cytotoxicity above about 50%; inactive = the rest. The entries come from a sample that favours actives as a whole. Results with a measured potency or affinity are listed apart.

assay: HPDE-C7 pancreatic duct cell viability loss – fluorescence, HTS (AID 430); details: HPDE-C7 pancreatic duct cells viability, at 10 µM, stronger effect = higher value;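 note: cells exposed to compound for 48 hours before viability readout; 0% = vehicle and 100% = reference cytotoxic drug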

Row | Compound | cytotoxicity
1 | CCOC(=O)N1CCN(C(=O)CCc2c(C)nc3c(c(C)nn3-c3ccc(C)c(C)c3)c2C)CC1 | -7.7% (inactive)
2 | N#Cc1c2c(c(=S)n(-c3ccccc3)c1N)CCCC2 | 1.6% (inactive)
3 | COc1ccc(-c2[nH]c(-c3ccc(F)cc3)nc2SCC(=O)NCc2ccco2)cc1OC | 0.1% (inactive)
4 | CSC1=NCCN1C(=O)c1cccs1 | 2% (inactive)
5 | COc1ccc(CCNC(=O)CSc2nnnn2-c2ccccc2OC)cc1OC | 8% (inactive)
6 | CCOC(=O)c1c(N)sn(-c2ccccc2)c1=S | -2% (inactive)
7 | CN(C)S(=O)(=O)n1cnc(-c2ccccc2)c1-c1ccccc1 | -7.9% (inactive)
8 | O=C(c1cc(-c2cccs2)on1)N1CCOCC1 | -1.4% (inactive)
9 | O=C(c1ccco1)N1CCN(c2c(-c3ccccc3)c3cc(Cl)ccc3[nH]c2=O)CC1 | 83.6% (active)
10 | Cn1c(=O)c2c(nc(SCC(=O)NC3CCCCC3)n2C)n(C)c1=O | -18.4% (inactive)
11 | CN1CCN(c2nc(-c3cccnc3)nc3ccccc23)CC1 | -0.2% (inactive)
12 | CCn1c(COc2cccc(C)c2)nnc1SCC(=O)N1CCCC1 | -3.1% (inactive)
13 | O=C(COC(=O)CCC(=O)c1ccc2c(c1)OCCO2)NCc1ccc2c(c1)OCO2 | -8.4% (inactive)
14 | CCCn1c(SCC(=O)Nc2c(CC)cccc2CC)nnc1C(C)C | -2.4% (inactive)
15 | CCOc1ccc2[nH]c3c(N4CCN(c5ccccn5)CC4)ncnc3c2c1 | 62.5% (active)
16 | Cc1ccc(S(=O)(=O)C(C#N)c2nc3ccccc3nc2N2CC(C)OC(C)C2)cc1C (configuration not stated) | 50% (active)
17 | CCCCNC(=O)c1c(N)n(/N=C/c2cccnc2)c2nc3ccccc3nc12 | 4% (inactive)
18 | CCn1c(COc2ccc3c(c2)OCO3)nnc1SCC(=O)c1ccccc1 | -1.4% (inactive)
19 | C(=C\CSc1nnnn1-c1ccccc1)/CSc1nnnn1-c1ccccc1 | -4.4% (inactive)
20 | COc1cc(-c2cc(C(=O)N3CCN(c4ccccn4)CC3)c3ccccc3n2)cc(OC)c1OC | 14.4% (inactive)
21 | COc1cccc(-c2nnc(NC(=O)c3cccc(F)c3)o2)c1 | 61.8% (active)
22 | COc1ccc(OC)c(Nc2nc(-c3cccs3)cs2)c1 | 44% (inactive)
23 | Cc1cccc(NS(=O)(=O)c2cccs2)n1 | -0.9% (inactive)
24 | O=C(NCCc1ccccc1)C1CCCN1C(=O)Nc1ccc(F)cc1 (configuration not stated) | -11.3% (inactive)
25 | N#Cc1c(NCCO)nc(NCc2ccccc2)c2c1CCN(Cc1ccccc1)C2 | 34.2% (inactive)

Row | Compound | cytotoxicity
26 | CCOC(=O)C1C2C=CC3(CN(c4cccc(Cl)c4)C(=O)C13)O2 (configuration not stated) | -0.8% (inactive)
27 | COc1ccc(NS(=O)(=O)c2ccc3oc4ccccc4c3c2)cn1 | 25.3% (inactive)
28 | Cn1c(-c2ccc3c(c2)OCO3)cnc1NCc1ccc(Cl)cc1 | 43.1% (inactive)
29 | CCn1c(SCC(=O)Nc2oc(-c3ccccc3)c(-c3ccccc3)c2C#N)nnc1-c1ccco1 | 32.7% (inactive)
30 | Cc1cccc(N2CCN(CCNC(=O)c3cc4c(s3)CS(=O)(=O)C4)CC2)c1C | -3.7% (inactive)
31 | CCNC(=O)C1CC(=O)N(Cc2ccc3c(c2)OCO3)C(=Nc2ccc(F)cc2)S1 (configuration not stated) | 50.6% (active)
32 | Cc1ccccc1OCc1nc(-c2ccccc2)no1 | -12.2% (inactive)
33 | O=C1NC(c2cccs2)Nc2ccccc21 (configuration not stated) | 5% (inactive)
34 | Cc1cc2c(c(=O)o1)C1(C(=O)N(C)c3ccccc31)C(C#N)=C(N)O2 (configuration not stated) | -8.3% (inactive)
35 | Nc1c(S(=O)(=O)c2cccs2)c2nc3ccccc3nc2n1Cc1cccs1 | -1.9% (inactive)
36 | COc1ccccc1C(=O)Nc1nnc(-c2ccc(F)cc2)o1 | 4.1% (inactive)
37 | CC(OC1=CC(=O)CCC1)C(=O)c1ccccc1 (configuration not stated) | -4.7% (inactive)
38 | c1ccc(-c2nc(N3CCN(c4ccccc4)CC3)nc(-n3ccnc3)n2)cc1 | 43% (inactive)
39 | c1coc(-c2nnc(SCc3nc4ccccc4[nH]3)o2)c1 | 65.9% (active)
40 | O=C(Nc1c(C(=O)N2CCCCC2)cnn1-c1ccccc1)c1ccco1 | -10.4% (inactive)
41 | CCOC(=O)C1=C(CSc2nc(C)ccc2C#N)OC(N)=C(C#N)C1c1cccc(OC)c1OC (configuration not stated) | 59.3% (active)
42 | Cc1ccc(CCNC(=O)NC(C)(C)C)cc1 | -6.5% (inactive)
43 | O=C(O)c1cc(S(=O)(=O)N2CCCCCC2)ccc1Cl | -1.3% (inactive)
44 | C=C(C)CSc1nc2nc(C)cc(C)n2n1 | 9.4% (inactive)
45 | C#CCSC1=C(C#N)C(c2cccs2)C(C(=O)OCC)=C(C)N1 (configuration not stated) | 53% (active)
46 | CSc1nnc2n(-c3ccccc3)c(=O)c3c4c(sc3n12)CCC4 | 11.5% (inactive)
47 | Cc1cc(C)c2nc(N)sc2c1 | 3.8% (inactive)
48 | Cc1ccc(OCC(=O)N2CCN(C3=NS(=O)(=O)c4ccccc43)CC2)cc1 | 0.8% (inactive)
49 | CCS(=O)(=O)C(=C(Nc1ccc(OC)cc1)Nc1ccc(OC)cc1)S(=O)(=O)CC | -21.8% (inactive)
50 | COc1ccc(NC(C)=O)cc1NC(=O)CN1CCN(CC(=O)Nc2ccc(Cl)cc2)CC1 | -12.5% (inactive)

Row | Compound | cytotoxicity
51 | N#CC1=C(N)Oc2nc(-c3ccccc3)[nH]c2C1c1cccnc1 (configuration not stated) | 3.4% (inactive)
52 | Cc1cc(SCNC(=O)c2ccccc2)ncn1 | -13% (inactive)
53 | CC(=O)c1c(C)[nH]c(C(=O)OCC(=O)Nc2cc(C)on2)c1C | 7.8% (inactive)
54 | O=C(CCc1ccccc1)Nc1nnc(-c2cccs2)o1 | -3% (inactive)
55 | COc1ccc(NC(=O)N2CCCC2)cc1OC | -16.9% (inactive)
56 | Cn1c(-c2ccc3c(c2)OCO3)cnc1NCc1ccccc1 | -1.6% (inactive)
57 | CN(C)c1ccc(-c2nn3c(-c4ccc(Cl)cc4)nnc3s2)cc1 | -15.9% (inactive)
58 | O=C(NCCCNC(=O)c1ccccn1)c1ccccn1 | 15.3% (inactive)
59 | Cn1c(N2CCCC2)nc2c1c(=O)n(Cc1ccc(Cl)cc1)c(=O)n2C | 1.7% (inactive)
60 | COC(=O)c1ccccc1NC(=O)c1cc2sccc2n1C | 3.3% (inactive)
61 | CC(=O)C1=C(O)C(=O)N(Cc2cccnc2)C1c1ccc(Cl)cc1Cl (configuration not stated) | -17.4% (inactive)
62 | CC(NC(=O)Nc1nccs1)(C(F)(F)F)C(F)(F)F | -4.1% (inactive)
63 | COc1ccccc1-n1c(=O)oc2ccc(Cl)cc2c1=O | 59.7% (active)
64 | Cc1ccccc1NC(=O)CSc1nc2c(c(-c3ccco3)c1C#N)CCCC2 | -20.7% (inactive)
65 | CCN(CC)S(=O)(=O)c1ccc(NC(=O)COc2c(OC)cccc2OC)cc1 | -2.7% (inactive)
66 | O=C(c1cccs1)N1CCN(S(=O)(=O)N2CCOCC2)CC1 | -21.3% (inactive)
67 | Cc1ccc(C)c(N2CCN(C(=O)c3ccc(NS(=O)(=O)c4c(C)noc4C)cc3)CC2)c1 | 41.2% (inactive)
68 | O=C(Nc1cc(C(F)(F)F)ccc1N1CCOCC1)c1c(F)c(F)c(F)c(F)c1F | 51% (active)
69 | CC(Oc1ccc(Cl)cc1Cl)C(=O)Nc1ccncc1 (configuration not stated) | -0.5% (inactive)
70 | COc1ccc(CC(=O)NCc2ccccc2Cl)cc1S(=O)(=O)N1CCOCC1 | 1.1% (inactive)
71 | CC(=O)NC(CCS(C)(=O)=O)C(=O)Nc1c(C)cccc1C (configuration not stated) | 10.4% (inactive)
72 | Cc1ccc(Oc2ccc(NC(=O)c3ccco3)cc2)cc1 | 78.8% (active)
73 | CCCCCCn1c(SCC(=O)OC)nc2c1c(=O)[nH]c(=O)n2C | 3.9% (inactive)
74 | CCOC(=O)C1CCN(C(=O)CN(Cc2ccc(Cl)cc2)S(C)(=O)=O)CC1 | -1% (inactive)
75 | CCOC(=O)c1ccc(NC(=O)C23CCC(C)(C(=O)O2)C3(C)C)cc1 (configuration not stated) | -7.6% (inactive)

Row | Compound | cytotoxicity
76 | COc1ccc(-n2nnnc2SCC(=O)c2ccc(O)c(O)c2)cc1 | 17.9% (inactive)
77 | CC12C=CC3(O1)C(C(=O)N(c1cccnc1)C3C(=O)NC1CCCCC1)C2C(=O)Nc1ccccc1 (configuration not stated) | -6.3% (inactive)
78 | CC(C)(C)c1[nH]nc2c1C(c1cccnc1)C(C#N)=C(N)O2 (configuration not stated) | -9.6% (inactive)
79 | N#CC1=C(N)Oc2cc(O)ccc2C1c1ccncc1 (configuration not stated) | 3% (inactive)
80 | COc1ccc2[nH]c(=O)c(CN(Cc3nnnn3Cc3ccc(F)cc3)CC3CCCO3)cc2c1 (configuration not stated) | -39.9% (inactive)
81 | COc1cc(C(=O)N2CCN(c3ccc(C)cc3C)CC2)cc(OC)c1OC | 53.4% (active)
82 | O=S(=O)(c1ccc(Cl)cc1)N1CCSC1c1ccco1 (configuration not stated) | 8.1% (inactive)
83 | O=C(CN1C(=O)C2CC=C(Cl)CC2C1=O)N1CCOCC1 (configuration not stated) | -3.5% (inactive)
84 | Cc1ccc(O)c(-c2cc(C(=O)Nc3ccc(S(=O)(=O)N4CC(C)OC(C)C4)cc3)[nH]n2)c1 (configuration not stated) | -29.9% (inactive)
85 | CCN(CCCNC(=O)Cn1ncc2c(=O)oc3ccccc3c21)c1cccc(C)c1 | 55.1% (active)
86 | COc1ccc(C(=O)N2CCc3cc(OC)c(OC)cc3C2)cc1OC | 5.8% (inactive)
87 | CCOC(=O)N1CCN(C(=O)c2ccc3c(c2)sc2nc(-c4ccccc4)cn23)CC1 | 2.8% (inactive)
88 | Cc1nc2sc3c(c2c(=O)o1)CCC3 | 4.8% (inactive)
89 | CSc1nc(-c2ccco2)cc(-c2ccccc2)c1C#N | -2.3% (inactive)
90 | Cc1cccc(NC(=O)NCCN2C(=O)C3C4C=CC(C4)C3C2=O)c1 (configuration not stated) | 0.7% (inactive)
91 | COc1ccc(CNc2nc3nc(C)cc(C)n3n2)cc1OC | 2.5% (inactive)
92 | Cc1ccc(C2CC(=O)c3cnc(N4CCN(c5ccccc5)CC4)nc3C2)cc1 (configuration not stated) | 9.3% (inactive)
93 | O=C(NCc1ccccn1)c1coc(=O)c(Br)c1 | 52.2% (active)
94 | Brc1ccc(C2=Nn3c(nnc3-c3n[nH]c4c3CCC4)SC2)cc1 | 61.4% (active)
95 | O=C(CCSc1ccccc1)Nc1ccc(S(=O)(=O)N2CCOCC2)cc1 | 1.8% (inactive)
96 | CCC(=NCCc1ccccc1)C1=C(O)CCC1=O | 9.7% (inactive)
97 | CCN(C(=O)CSc1nc2nc(C)cc(C)n2n1)c1ccccc1 | -4% (inactive)
